# Data published in PubChem BioAssay.
# Calls of active or inactive are those of the source. Cut-off read from the data, not from the text of the source, unless noted: active = inhibition above about 25%; inactive = the rest.
# Experiments:
# [1] = target: Nuclear receptor coactivator 1 (Homo sapiens) (UniProt Q15788); test: SRC1 coactivator transcriptional activity inhibitors, confirmation, cell-based, luminescence, quadruplicate (AID 588820;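 active = mean inhibition above 46.68%, the untreated control wells mean plus 3 SD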;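 note: 0% = DMSO wells and 100% = gossypol 36 µM treated wells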); settings: HEK293 GAL4-SRC1 luciferase reporter, at 3.6 µM, hits give high values
# [2] = VP16 transactivation inhibitors, counter-screen for SRC1 inhibitor project, cell-based, luminescence, high throughput (AID 588824); settings: cell-based VP16 transactivation luciferase luminescence; at 3.6 µM; hits give high values
# Sequence of Nuclear receptor coactivator 1 (Homo sapiens) (Q15788 whole entry, looked up, the tested form may be a part): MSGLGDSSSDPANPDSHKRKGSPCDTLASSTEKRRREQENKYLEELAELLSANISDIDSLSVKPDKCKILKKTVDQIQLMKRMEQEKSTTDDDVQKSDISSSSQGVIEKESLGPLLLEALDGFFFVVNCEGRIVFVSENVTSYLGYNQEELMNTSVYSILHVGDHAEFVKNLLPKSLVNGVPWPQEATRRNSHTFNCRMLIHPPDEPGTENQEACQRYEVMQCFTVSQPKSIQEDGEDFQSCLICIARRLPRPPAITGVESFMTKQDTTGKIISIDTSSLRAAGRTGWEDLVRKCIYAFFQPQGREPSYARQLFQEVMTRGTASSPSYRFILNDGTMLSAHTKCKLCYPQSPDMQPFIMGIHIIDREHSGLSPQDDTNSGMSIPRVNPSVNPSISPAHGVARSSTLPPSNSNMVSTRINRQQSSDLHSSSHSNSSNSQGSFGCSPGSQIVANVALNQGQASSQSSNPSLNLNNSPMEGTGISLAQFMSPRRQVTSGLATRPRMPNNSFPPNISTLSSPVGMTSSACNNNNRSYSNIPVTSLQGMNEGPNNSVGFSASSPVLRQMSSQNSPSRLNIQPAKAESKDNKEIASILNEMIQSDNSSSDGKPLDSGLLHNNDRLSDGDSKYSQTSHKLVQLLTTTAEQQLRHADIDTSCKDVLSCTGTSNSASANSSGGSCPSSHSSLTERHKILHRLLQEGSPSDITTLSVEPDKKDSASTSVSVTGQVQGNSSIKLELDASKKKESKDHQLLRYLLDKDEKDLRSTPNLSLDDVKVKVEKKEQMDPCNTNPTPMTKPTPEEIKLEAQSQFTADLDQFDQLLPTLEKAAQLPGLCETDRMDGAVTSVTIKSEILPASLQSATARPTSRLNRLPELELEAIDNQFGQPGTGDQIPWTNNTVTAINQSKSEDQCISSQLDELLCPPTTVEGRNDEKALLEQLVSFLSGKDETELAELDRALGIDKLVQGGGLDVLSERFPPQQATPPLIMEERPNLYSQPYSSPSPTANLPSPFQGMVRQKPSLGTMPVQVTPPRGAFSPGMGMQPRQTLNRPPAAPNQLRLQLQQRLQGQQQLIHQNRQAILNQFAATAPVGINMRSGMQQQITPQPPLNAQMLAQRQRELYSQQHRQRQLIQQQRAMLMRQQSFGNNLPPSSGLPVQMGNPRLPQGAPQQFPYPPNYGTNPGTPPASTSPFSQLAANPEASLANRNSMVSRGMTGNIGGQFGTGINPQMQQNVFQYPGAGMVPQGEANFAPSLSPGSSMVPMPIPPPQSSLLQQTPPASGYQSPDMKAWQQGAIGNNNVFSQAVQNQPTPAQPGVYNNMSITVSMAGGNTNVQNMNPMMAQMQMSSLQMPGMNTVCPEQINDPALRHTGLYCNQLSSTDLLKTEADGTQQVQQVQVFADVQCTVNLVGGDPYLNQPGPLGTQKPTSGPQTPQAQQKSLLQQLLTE
SMILES,inhibition [1],inhibition [2]
CN(C)S(=O)(=O)c1ccc(N2CCCC2)c(C(=O)OCC(=O)NC2(C#N)CCCCC2)c1,4.07% (inactive),-9.13% (inactive)
CCCCCOC(=O)C1=C(C)NC(=O)NC1c1ccc([N+](=O)[O-])cc1 (centres undefined),-6.01% (inactive),2.27% (inactive)
CCCn1c(=O)c(C(=O)NC(C)c2ccccc2)c(O)c2ccccc21 (centres undefined),-10.4% (inactive),-9.6% (inactive)
CC(C)(C)c1ccc(-c2cc(-c3ccccc3O)[nH]n2)cc1,-42.5% (inactive),-28.4% (inactive)
Cc1ccc(S(=O)(=O)N2CCN(c3ncnc4sccc34)CC2)cc1C,-1.32% (inactive),21.7% (inactive)
Cc1ccn(CC(=O)N/N=C/c2cc([N+](=O)[O-])ccc2O)n1,7.62% (inactive),9.09% (inactive)
O=C(CS(=O)c1ccc(F)cc1)N1CCOCC1 (centres undefined),-1.56% (inactive),-3.56% (inactive)
CCN(CC)CCNc1nc2cc(OC)c(OC)cc2c2nc(-c3ccccc3)nn12,9.19% (inactive),33.3% (active)
O=C(CN1CCN(Cc2ccc(Cl)cc2)C1=O)NCCCN1CCOCC1,-13.2% (inactive),-10.7% (inactive)
COc1ccccc1C(NC(C)=O)c1cc(Cl)c2cccnc2c1O (centres undefined),31.7% (inactive),26.6% (active)
COc1ccc(CCNc2ncnc3c2[nH]c2cc(OC)c(OC)cc23)cc1OC,-33.2% (inactive),-14.5% (inactive)
CCOc1ccc(CCNC(=O)COC(=O)c2cc(OC)c(OC)cc2[N+](=O)[O-])cc1OCC,-11.8% (inactive),-2.67% (inactive)
